Screening results: PubChem BioAssay, National Center for Advancing Translational Sciences (NCATS)
Pf growth 96h – P. falciparum growth inhibition at 96 hour, primary screen for plastid delayed-death inhibitors. P. falciparum luciferase reporter growth, 96 h. Potency, µM (highest dose often 28.7 µM), for inactives: top-dose activity change, negative = inhibition, hits mostly inhibitors. hit rate 6.9% among 320,000
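96 h incubation, 37 C, 5% CO2, of luciferase-reporter P. falciparum-infected RBCs (2% hematocrit, 0.05% parasitemia final) with test compounds; endpoint luminescence.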
Pf growth 48h – P. falciparum growth inhibition at 48 hours (one generation); P. falciparum luciferase growth in erythrocytes, 48 h; Potency, µM (doses to about 28.7 µM), for inactives: at the highest dose activity change, negative = inhibition, hits mostly inhibitors; hit rate 5.9% among 310,000; AID 504832
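Firefly luciferase activity from engineered P. falciparum reports growth; inhibitors lower the luminescent signal. Cultures contained 2% hematocrit erythrocytes at 0.1% final parasitemia.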
AMA1-RON2 inh – inhibitors of Plasmodium falciparum AMA1-RON2 interaction; AID 720542; hit rate 0.2% among 360,000; Potency, µM (series often up to 58.2 µM), for inactives: at the highest dose activity change, negative = inhibition, hits mostly inhibitors; AlphaScreen AMA1-biotinylated RON2 peptide binding;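 also: 0% = vehicle wells and -100% = peptide control; nearly all actives have a fitted effect of over 45% in size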
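AMA1 (3D7) with his tag at 25 nM final met compounds first, then biotinylated RON2 peptide at 25 nM; detection used donor plus acceptor beads, 10 µg/mL apiece, read by AlphaScreen after 30 min at room temperature.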
HCV inhibitor – HCV inhibition; Huh7.5.1 HCVcc-Cre infection, luciferase reporter, 44 h; Potency, µM (series often up to 41.8 µM), without a hit: at the highest dose activity change, negative = inhibition, most hits filed as inhibitors; hit rate 3.4% among 340,000; AID 651820
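Reporter virus HCVcc-Cre (~0.5 moi) infects cells exposed to compound; seeding density 1,000 cells/well with 4 h settling beforehand. Luminescence, 15 sec read, taken 44 h post-infection following a 15 min RT substrate incubation.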
Numbers without * were called inactive; ? = inconclusive; . = not tested or not shown; [ ] = dose if it differs, or a comment. A selection: hits, their analogues and other compounds. The true share with any hit is near 11%. Calls follow the shape of the dose curve; as a rule, active = well fitted curve in the direction sought with a large enough effect; inconclusive = small, poorly fitted or top-dose-only effect, or another doubt; inactive = no such curve, though single readings can be large; an effect the other way counts as inactive or inconclusive. Unless noted, % is scaled to controls: 0 for no effect and ±100 for the full control effect; potency is read from the fitted curve at half-maximal effect.

SMILES	Pf growth 96h	Pf growth 48h	AMA1-RON2 inh	HCV inhibitor
CC(C)N(Cc1ccccc1)C(=O)CN1C(=O)NC(Cc2ccccc2)(c2ccccc2)C1=O (stereo not given)	12µM*	?	-4%	-12%
Cn1nc(-c2ccccc2)cc1NS(=O)(=O)c1ccc(C#N)cc1	-2%	2%	-8%	15%
CCOC(=O)/C(C#N)=C/c1cc(C)n(-c2ccc(C)cc2)c1C	-9%	.	-14%	8.9µM*
O=C(COc1cccc(Cl)c1)NCC(c1cccs1)N1CCOCC1 (stereo not given)	?	?	10%	5%
CCCC(=O)Nc1sc(C)c(C)c1C#N	24%	19%	-8%	-7%
COCCn1c(Sc2nc(C)cs2)nc2c1c(=O)[nH]c(=O)n2C	13µM*	-22%	13%	?
COC(=O)c1ccc(NC(=S)N2CCN(C(=O)c3ccco3)CC2)cc1	36%	5%	-1%	13%
COc1ccc(CN2CCN(S(=O)(=O)c3ccc(NC(C)=O)cc3)CC2)cc1OC	10µM*	?	?	-23%
C/C(CC(=O)Nc1ccccn1)=N\NC(=O)c1ccccc1	42%	24%	.	4%
CCOc1cc(C(c2c(C)[nH][nH]c2=O)c2c(C)[nH][nH]c2=O)ccc1OS(=O)(=O)c1ccc(C)cc1	.	15µM*	49%	9%
CCc1c(C)sc(NC(=O)CC#N)c1C#N	0.83µM*	-2%	22%	-8%
Cc1cc(-n2c(C)cc(C(=O)CN3C(=O)NC4(CCCC4)C3=O)c2C)no1	7%	?	0%	2%
Cc1ccc(NC(=O)CSc2nc3sc(C)cc3c(=O)n2C)cc1	9.3µM*	?	25%	-23%
CCCN(CCC)CC(O)Cn1cc(/C=C/C(=O)c2cccs2)c2ccccc21 (stereo not given)	2%	7.4µM*	7%	?
CCOc1ccc(NC(=O)CN2CCN(C3c4ccccc4-c4ccccc43)CC2)cc1	65%	13µM*	-7%	?
ClC(Cl)c1nnc(-c2ccccc2)c(-c2c[nH]c3ccccc23)n1	9.3µM*	?	-7%	?
C=CCn1c(Sc2ccccc2)nc2c1c(=O)[nH]c(=O)n2C	8%	12µM*	1%	5%
COc1ccc(-c2csc(NC(=O)C(CC(=O)O)N3CCOCC3)n2)cc1 (stereo not given)	12µM*	1.3µM*	-8%	14%
CCOc1cc(/C=C(/NC(C)=O)C(=O)O)cc(Cl)c1OCc1cccc(Br)c1	1%	-7%	-1%	1%
COc1ccc(CNCCCC(=O)Nc2c(Cl)ccc(C)c2Cl)cc1OC	-2%	-8%	-6%	-26%
c1ccc(CC2=NCCN2)cc1	?	-26%[12.8 µM]	7%	23%
Cc1ccc2[nH]cc(C(=O)CN3CCN(C)CC3)c2c1	?	-5%	1%	29%
O=c1ccc(-c2nc3cc(Cl)ccc3n2Cc2ccccc2)c[nH]1	9.3µM*	?	-7%	20%
Cc1ccc(OCc2cc(C(=O)N(C)Cc3cnc4ccccn34)no2)cc1C	?	-25%	-14%	11µM*
CCOC(=O)c1c(-c2ccccc2)csc1NC(=O)CCN1C(=O)c2ccccc2C1=O	2.6µM*	12%	-5%	?
SMILES	Pf growth 96h	Pf growth 48h	AMA1-RON2 inh	HCV inhibitor
COCCN1C(=O)Cc2c1nc(N)c1c(N)nc(N3CCN(c4ccc(F)cc4)CC3)c(C#N)c21	?	7.4µM*	73%	-25%
CCOC(=O)N1CCC(NC(=O)c2ccc3c(c2)N=C(C)c2c(C)ccc(C)c2S3)CC1	?	?	-9%	?
CC1(C)CC2CC(C)(CN2C(=O)COC(=O)c2cncc(Br)c2)C1 (stereo not given)	30%	12%	-8%	4%
O=C(CCn1c(=O)oc2ccccc21)Nc1ccc2c(c1)OCCO2	-8%	34%	-4%	12%
COc1cccc(C(=O)C2CN(c3ccccc3)CC2c2ccc(Cl)cc2)c1 (stereo not given)	10µM*	10µM*	-6%	12%
Cc1cccc(C(=O)OCC(=O)N(CC(C)C)c2c(N)n(Cc3ccccc3)c(=O)[nH]c2=O)c1O	11%	-3%	3%	11%
Cc1cc(C)cc(NC(=S)N2CCN(S(=O)(=O)c3ccccc3)CC2)c1	3.7µM*	?	-3%	?
CC(=O)N(Cc1ccc(F)cc1)C1=C(NCCc2ccccc2)C(=O)c2ccccc2C1=O	0.0037µM*	.	?	10µM*
Cc1nn(S(=O)(=O)c2ccccc2)c(C)c1S(=O)(=O)N1CCOCC1	-27%	9%	-12%	21%
CCOC(=O)N1CCN(C(=O)CSc2nnc(CNC(=O)c3c(F)cccc3Cl)o2)CC1	12µM*	14%	0%	9%
Cc1ccc(C(c2nnnn2CCc2ccccc2)N2CCC(C)CC2)cc1 (stereo not given)	1%	7.4µM*	-15%	?
COc1ccc(CCC(=O)OCC(=O)Nc2sccc2C(N)=O)cc1OC	.	.	1%	-14%
Clc1ccc(CNc2ncccn2)cc1	68%	15%[0.00184 µM]	5%	10%
COc1ccc(Cl)cc1C(=O)O/N=C(\N)c1ccccn1	?	82%	63%	?
Cc1c(C(=O)Nc2nc(-c3ccccn3)cs2)oc2ccccc12	?	6.6µM*	23%	2.8µM*
Cn1c(=O)n(C)c2cc([N+](=O)[O-])c(N3CCN(C(=O)c4ccccc4Br)CC3)cc21	9%	-16%	-3%	13µM*
CCOC(=O)[C@@H]1[C@H]2COc3ccc(Br)cc3[C@H]2N2C(=O)N(c3ccc(C)cc3)C(=O)[C@]12C	12µM*	?	-2%	4%
CCOC(=O)c1cnc2c(c(C)nn2C)c1Oc1cc(Cl)cc(Cl)c1	?	?	-25%	3%
CCc1cc(=O)oc2c3c(cc(OCC(=O)NCCC(=O)O)c12)OC(C)(C)CC3	?	-19%	3%	-2%
CC(=O)Nc1sc(N/N=C/c2ccc(N(C)C)cc2)nc1-c1ccc(C)cc1	4.7µM*	2.1µM*	17%	-5%
C=CCn1c2ccccc2c2nnc(SCN3C(=O)c4ccccc4C3=O)nc21	-35%	1%	-18%	19%
CNC(=O)/C(=C\c1ccco1)NC(=O)c1ccco1	0%	9.3µM*	6%	17%
COc1ccccc1N1C(=O)C2C3C=CC(CC3)C2C1=O (stereo not given)	-24%	10µM*	22%	0%
CN(C)c1cc[n+](CC(=O)Nc2ccc(Oc3ccccc3)cc2)cc1	?	?	-2%	?
CCOc1ccccc1N(CC(=O)Nc1cc(OC)ccc1OC)S(=O)(=O)c1ccccc1	48%	?	-13%	?
O=C(O)CCc1ccc(-c2ccc(Cl)cc2)o1	?	.	9%	13%
O=S(=O)(NCCN1CCCC1)c1ccc(Br)cc1	-23%	8%	2%	5%
COCc1nc(-c2cc(Br)ccc2OC)no1	.	10%	10%	13µM*
CCOc1ccc(C(C)=O)cc1NC(=O)/C=C\C(=O)O	10µM*	40%	-2%	10%
